Measurements published in PubChem BioAssay.
Values without a mark were called inactive. The source made the active and inactive calls.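 The calls were made as follows: active = compounds that lower survival of DLD-1 colon cancer cells in the luminescence readout, no cutoff given; inactive = the rest.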

Experiment: NPC library primary testing for decreased DLD-1 cell viability via CellTiter-Glo (AID 1117346)
Settings: DLD-1 viability, CellTiter-Glo luminescence; at 20 µM (top of the series)

| SMILES | viability decrease (inhibition) |
| --- | --- |
| CCOC(=O)N1CCC(Nc2ccc(Cl)cc2N)CC1 | -12.2% |
| OCCCc1ccccc1 | 7.85% |
| CC[C@@H]([C@H](C)O)n1ncn(-c2ccc(N3CCN(c4ccc(OC[C@@H]5CO[C@@](Cn6cncn6)(c6ccc(F)cc6F)C5)cc4)CC3)cc2)c1=O | 24.1% |
| Nc1ncnc2c1ncn2Cc1c(F)cccc1Cl | -2% |
| Cc1nc2n(c(=O)c1CCN1CCC(C(=O)c3ccc(F)cc3)CC1)CCS2 | 33.5% |
| COC(=O)c1cc(Cl)c(NC(C)=O)cc1OC | -11.9% |
| CC(C(=O)O)c1ccc(/C=C2\CCCCC2=O)cc1 (centres undefined) | -23.7% |
| Cn1c(O)c(N=NC(N)=S)c2ccccc21 | 12.2% |
| OC[C@H]1O[C@@H](n2cnc3c(=S)nc[nH]c32)[C@H](O)[C@@H]1O | 73.5% (active) |
| CCOC(=O)CN1CCCC1=O | 1% |
| COC(=O)/C=C(/C)N | -8.3% |
| CCCN(CCc1cccs1)[C@H]1CCc2c(O)cccc2C1 | 9.7% |
| CCCCCCCC/C=C\CCCCCCCCN | 106% (active) |
| COc1ccc(S(=O)(=O)N2c3ccc(Cl)cc3[C@@](O)(c3ccccc3Cl)[C@H]2C(=O)N2CCC[C@@H]2C(N)=O)cc1OC | 4.6% |
| C/C(=N/NC(=O)c1ccncc1)C(=O)O | 4.2% |
| O=C(O)Cc1ccc(CCNS(=O)(=O)c2ccc(Cl)cc2)cc1 | -6.1% |
| CCOC(CN1CCN(CC(C)C(=O)c2ccccc2)CC1)c1ccccc1 (centres undefined) | -4.9% |
| C[C@@H]1CCN(C(=O)[C@H](CCCN=C(N)N)NS(=O)(=O)c2cccc3c2NC[C@H](C)C3)[C@@H](C(=O)O)C1 | 0.9% |
| Nc1cc(C(F)(F)F)ccc1S | 20.8% |
| c1ccc(C(O[C@H]2CCCN(CCc3ccc4c(c3)OCO4)C2)c2ccccc2)cc1 | 90.1% (active) |

| SMILES | viability decrease (inhibition) |
| --- | --- |
| CCN(CC)CCOc1ccccc1C(=O)CCc1ccccc1 | 23.2% |
| CCOCCOC(=O)/C=C/c1ccc(OC)cc1 | 9.7% |
| CC1(C)S[C@@H]2[C@H](NC(=O)Cc3ccccc3)C(=O)N2[C@H]1C(=O)O (tested in a mixture with another compound) | -12.1% |
| Cc1cnc(NS(=O)(=O)c2ccc(N)cc2)nc1 | 6.6% |
| CC(C)[C@H](N)C(=O)O | 14.8% |
| CCOC(=O)c1c(N)sc2c1CCN(Cc1ccccc1)C2 | 31.8% (active) |
| CC1(C)CO[C@@H](CC(=O)O)CN1 | -1% |
| O=Cc1ccccc1C=O | -1.7% |
| COc1cc2c(cc1OC)C(C(C(=O)N(CCc1ccc(OC)c(OC)c1OC)CCc1ccc(OC)c(OC)c1OC)c1ccccc1)=NCC2 (centres undefined) | 69.8% (active) |
| CC(=O)N1CCN(c2ccc(O)cc2)CC1 | 34.4% |
| C[C@H]1O[C@@H](O[C@H]2CC[C@@]3(C)[C@H](CC[C@@H]4[C@@H]3C[C@@H](O)[C@]3(C)[C@@H](C5=CC(=O)OC5)CC[C@]43O)C2)C[C@H](O)[C@@H]1O[C@H]1C[C@H](O)[C@H](O[C@H]2C[C@H](O)[C@H](O[C@@H]3O[C@H](CO)[C@@H](O)[C@H](O)[C@H]3O)[C@@H](C)O2)[C@@H](C)O1 | 79.5% (active) |
| Cc1ncc(C[n+]2csc(CCOP(=O)(O)O)c2C)c(N)n1 | 17.1% |
| CC(C)(Cc1c[nH]c2ccccc12)NCC(O)COc1ccccc1C#N (centres undefined) | 49.7% |
| CCC(C(=O)NC(=O)NC(C)=O)c1ccccc1 (centres undefined) | 6.1% |
| CCCCCOc1ccc(C2SC(=O)NC2=O)cc1OCC (centres undefined) | 11.8% |
| Cc1cc(N)c2cc(NC(=O)Nc3ccc4nc(C)cc(N)c4c3)ccc2n1 | 94.2% (active) |
| CC(C)NCCCC1(C(N)=O)c2ccccc2-c2ccccc21 | -17% |
| CC(=O)c1ccc(OCC(=O)N2CCCCC2)cc1 | -2.8% |
| C[C@H](CCC(=O)O)[C@H]1CC[C@H]2[C@H]3[C@@H](CC[C@]12C)[C@@]1(C)CC[C@@H](O)C[C@H]1C[C@@H]3O | -6.8% |
